{"source": "PubChem BioAssay (NCI)", "assay_in_all_cases": "NCI-60 one-dose screen, 48 h (100 = growth as untreated, 0 = no growth, -100 = all killed)", "settings_in_all_cases": "10 µM", "key": {"786-0 renal": {"tested_on": "786-0 renal"}, "MALME-3M melanoma": {"tested_on": "MALME-3M melanoma"}, "SF-268 CNS": {"tested_on": "SF-268 CNS"}, "SF-295 CNS": {"tested_on": "SF-295 CNS"}, "UACC-257 melanoma": {"tested_on": "UACC-257 melanoma"}, "PC-3 prostate": {"tested_on": "PC-3 prostate"}, "UACC-62 melanoma": {"tested_on": "UACC-62 melanoma"}, "SK-MEL-28 melanoma": {"tested_on": "SK-MEL-28 melanoma"}, "SK-MEL-2 melanoma": {"tested_on": "SK-MEL-2 melanoma"}, "EKVX NSCLC": {"tested_on": "EKVX NSCLC"}, "SN12C renal": {"tested_on": "SN12C renal"}, "UO-31 renal": {"tested_on": "UO-31 renal"}, "TK-10 renal": {"tested_on": "TK-10 renal"}, "ACHN renal": {"tested_on": "ACHN renal"}, "CAKI-1 renal": {"tested_on": "CAKI-1 renal"}, "A498 renal": {"tested_on": "A498 renal"}, "OVCAR-8 ovarian": {"tested_on": "OVCAR-8 ovarian"}, "OVCAR-5 ovarian": {"tested_on": "OVCAR-5 ovarian"}, "IGROV1 ovarian": {"tested_on": "IGROV1 ovarian"}, "OVCAR-3 ovarian": {"tested_on": "OVCAR-3 ovarian"}}, "note": "This is part of a sample that, as a whole, favours compounds with a hit. Of some 83,000 tested, about 20% had one in any assay.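 Assay: single dose, 48 h. Readout: percent growth (0 = no net growth; negative = cell death). Active: <10.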 Unmarked numbers belong to inactive results. Calls of active or inactive are those of the source.", "data": [{"smiles": "Cn1cc(-c2cc(N)n3nc(-c4cn(C)c5ccccc45)cc3n2)c2cc(F)ccc21", "values": [{"measurement": "growth", "setting": "786-0 renal", "value": "-89.4% (active)"}, {"measurement": "growth", "setting": "MALME-3M melanoma", "value": "-78.5% (active)"}, {"measurement": "growth", "setting": "SF-268 CNS", "value": "-63.1% (active)"}, {"measurement": "growth", "setting": "SF-295 CNS", "value": "-72.6% (active)"}, {"measurement": "growth", "setting": "UACC-257 melanoma", "value": "-86.4% (active)"}, {"measurement": "growth", "setting": "PC-3 prostate", "value": "-28% (active)"}, {"measurement": "growth", "setting": "UACC-62 melanoma", "value": "-67.7% (active)"}, {"measurement": "growth", "setting": "SK-MEL-28 melanoma", "value": "-80.4% (active)"}, {"measurement": "growth", "setting": "SK-MEL-2 melanoma", "value": "-92.5% (active)"}, {"measurement": "growth", "setting": "EKVX NSCLC", "value": "-50.1% (active)"}, {"measurement": "growth", "setting": "SN12C renal", "value": "-67% (active)"}, {"measurement": "growth", "setting": "UO-31 renal", "value": "-82.4% (active)"}, {"measurement": "growth", "setting": "TK-10 renal", "value": "-58.6% (active)"}, {"measurement": "growth", "setting": "ACHN renal", "value": "-89.4% (active)"}, {"measurement": "growth", "setting": "CAKI-1 renal", "value": "-80.9% (active)"}, {"measurement": "growth", "setting": "A498 renal", "value": "-68.9% (active)"}, {"measurement": "growth", "setting": "OVCAR-8 ovarian", "value": "-94.9% (active)"}, {"measurement": "growth", "setting": "OVCAR-5 ovarian", "value": "-52.6% (active)"}, {"measurement": "growth", "setting": "IGROV1 ovarian", "value": "-41.5% (active)"}, {"measurement": "growth", "setting": "OVCAR-3 ovarian", "value": "-75% (active)"}]}, {"smiles": "COc1ccc2[nH]cc(-c3nc(N)nnc3-c3cn(C)c4ncc(Br)cc34)c2c1", "values": [{"measurement": "growth", "setting": "786-0 renal", "value": 12.8, "unit": "%"}, {"measurement": "growth", "setting": "MALME-3M melanoma", "value": 28.7, "unit": "%"}, {"measurement": "growth", "setting": "SF-268 CNS", "value": 12.9, "unit": "%"}, {"measurement": "growth", "setting": "SF-295 CNS", "value": 17, "unit": "%"}, {"measurement": "growth", "setting": "UACC-257 melanoma", "value": 39, "unit": "%"}, {"measurement": "growth", "setting": "PC-3 prostate", "value": 10.5, "unit": "%"}, {"measurement": "growth", "setting": "UACC-62 melanoma", "value": 14.2, "unit": "%"}, {"measurement": "growth", "setting": "SK-MEL-28 melanoma", "value": 37.5, "unit": "%"}, {"measurement": "growth", "setting": "SK-MEL-2 melanoma", "value": 36.2, "unit": "%"}, {"measurement": "growth", "setting": "EKVX NSCLC", "value": 35.1, "unit": "%"}, {"measurement": "growth", "setting": "SN12C renal", "value": 17.8, "unit": "%"}, {"measurement": "growth", "setting": "UO-31 renal", "value": "3.12% (active)"}, {"measurement": "growth", "setting": "TK-10 renal", "value": 11, "unit": "%"}, {"measurement": "growth", "setting": "ACHN renal", "value": 10.2, "unit": "%"}, {"measurement": "growth", "setting": "CAKI-1 renal", "value": "-0.341% (active)"}, {"measurement": "growth", "setting": "A498 renal", "value": "-21.6% (active)"}, {"measurement": "growth", "setting": "OVCAR-8 ovarian", "value": "1.18% (active)"}, {"measurement": "growth", "setting": "OVCAR-5 ovarian", "value": 20.6, "unit": "%"}, {"measurement": "growth", "setting": "IGROV1 ovarian", "value": "3.82% (active)"}, {"measurement": "growth", "setting": "OVCAR-3 ovarian", "value": "-0.754% (active)"}]}, {"smiles": "O=C(c1ccccc1)c1ccc2nc(-c3ccccc3Br)[nH]c2c1", "values": [{"measurement": "growth", "setting": "786-0 renal", "value": "-89.9% (active)"}, {"measurement": "growth", "setting": "MALME-3M melanoma", "value": "-68.4% (active)"}, {"measurement": "growth", "setting": "SF-268 CNS", "value": "-2.6% (active)"}, {"measurement": "growth", "setting": "SF-295 CNS", "value": 11.2, "unit": "%"}, {"measurement": "growth", "setting": "UACC-257 melanoma", "value": "-59.1% (active)"}, {"measurement": "growth", "setting": "PC-3 prostate", "value": "-19.4% (active)"}, {"measurement": "growth", "setting": "UACC-62 melanoma", "value": "-47.5% (active)"}, {"measurement": "growth", "setting": "SK-MEL-28 melanoma", "value": "-26.7% (active)"}, {"measurement": "growth", "setting": "SK-MEL-2 melanoma", "value": "-93.9% (active)"}, {"measurement": "growth", "setting": "EKVX NSCLC", "value": "-76.8% (active)"}, {"measurement": "growth", "setting": "SN12C renal", "value": "-42.8% (active)"}, {"measurement": "growth", "setting": "UO-31 renal", "value": "-99.1% (active)"}, {"measurement": "growth", "setting": "TK-10 renal", "value": "-77.7% (active)"}, {"measurement": "growth", "setting": "ACHN renal", "value": "-98.2% (active)"}, {"measurement": "growth", "setting": "CAKI-1 renal", "value": "-92.8% (active)"}, {"measurement": "growth", "setting": "A498 renal", "value": "9.77% (active)"}, {"measurement": "growth", "setting": "OVCAR-8 ovarian", "value": 12.6, "unit": "%"}, {"measurement": "growth", "setting": "OVCAR-5 ovarian", "value": "-65.8% (active)"}, {"measurement": "growth", "setting": "IGROV1 ovarian", "value": "-58.9% (active)"}, {"measurement": "growth", "setting": "OVCAR-3 ovarian", "value": "-80.3% (active)"}]}]}
